From PubChem BioAssay (EPA / NIEHS)
Results filed as inconclusive are left out. Active and inactive are the calls of the source. The calls were made as follows, unless noted: active = hit-call score of the fitted dose curve at least 0.9, where 1 is the maximum; inconclusive = response in the unintended direction; inactive = score below 0.9.

Tests used:
[1] = CCTE_Mundy_HCI_Cortical_NOG_NeuriteCount: CCTE's Neurite Outgrowth Assay in rat cortical cells for Neurite Count, Mundy Lab (AID 2284212; active = hit-call score of the fitted dose curve at least 0.9, where 1 is the maximum; inactive = score below 0.9;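 also: cells fixed about two days after chemical exposure began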)
Outline: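 Rat cortical primary cells; compound added 2 h post-plating, 1/10 dilution of working solution. Anti-betaIII-tubulin/AF488 ICC; ArrayScan neurite count vs DMSO.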

[2] = CCTE_Mundy_HCI_Cortical_NOG_NeuriteLength: CCTE's Neurite Outgrowth Assay in rat cortical cells for Neurite Length, Mundy Lab (AID 2284213; active = hit-call score of the fitted dose curve at least 0.9, where 1 is the maximum; inactive = score below 0.9)
Outline: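 First, rat primary cortical cells were plated and, 2 h later, given test chemical as a 1/10 dilution. Finally, βIII-tubulin immunostaining enabled automated imaging of neurite length.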

[3] = CCTE_Mundy_HCI_hN2_NOG_NeuriteCount: CCTE's Neurite Outgrowth Assay in human hN2 cells for Neurite Count, Mundy Lab (AID 2284219)
Outline: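 In this morphology assay, hNP1-derived neurons received test chemical 2 h post-plating and were fixed two days later in warm paraformaldehyde/sucrose containing Hoechst 33342. Neurites, labelled by rabbit anti-βIII-tubulin (1:800) and Alexa Fluor-488 (1:500), were counted automatically.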

[4] = CCTE_Mundy_HCI_hN2_NOG_NeuriteLength: CCTE's Neurite Outgrowth Assay in human hN2 cells for Neurite Length, Mundy Lab (AID 2284220)
Outline: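 Plate hNP1-derived neurons, then add chemical 2 h later as a 1/10 dilution. Stain with anti-βIII-tubulin then Alexa Fluor-488 secondary, and image automatically to measure neurite length.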

[5] = CCTE_Mundy_HCI_hN2_NOG_NeuronCount: CCTE's Neurite Outgrowth Assay in human hN2 cells for Neuron Count, Mundy Lab (AID 2284221)
Outline: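 Read-out is the number of betaIII-tubulin-positive neurons imaged by automated high-content analysis, with DMSO as negative control.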

[6] = CCTE_Mundy_HCI_Cortical_NOG_NeuronCount: CCTE's Neurite Outgrowth Assay in rat cortical cells for Neuron Count, Mundy Lab (AID 2284236);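 also: neurons counted by imaging betaIII-tubulin and Hoechst stained cortical cells; cells exposed to compound for about 48 hours before fixation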
Outline: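 Read-out: neuron number by high-content imaging of betaIII-tubulin (Alexa Fluor-488) and Hoechst-labelled rat primary cortical cells.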

[7] = CCTE_Mundy_HCI_Cortical_NOG_BPCount: CCTE's Neurite Outgrowth Assay in rat cortical cells for Branch Point Count, Mundy Lab (AID 2284237; active = hit-call score of the fitted dose curve at least 0.9, where 1 is the maximum; inactive = score below 0.9)
Outline: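 Measured 50.33 h after dosing, this morphology endpoint uses rat primary cortical cultures labelled for betaIII-tubulin. Branch points are quantified by high-content imaging, with DMSO as negative control and baseline.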

Measured: AC50

[Li+]
active: [4] 300 nM | [5] 304 nM
inactive: all other assays above
